# Laboratory results: publication PMC4552634, “A New Set of Chemical Starting Points with Plasmodium falciparum Transmission-Blocking Potential for Antimalarial Drug Discovery” (PLoS ONE, 2015)
# The whole screen tested about 13,000 compounds, of which about 3,200 (25%) showed an effect of 50% or more. The list shows a part of the results.
# Tested on: P. falciparum stage V gametocytes
# Set-up: BacTiter-Glo ATP luminescence viability of purified stage V gametocytes in 384-well plates, per cent inhibition versus DMSO
# Details: 48 h, 5 µM; inhibitor
row,SMILES,% Inhibition
1,Cc1[nH]c(C)c(-c2ccc(-c3ccccc3C(F)(F)F)nc2)c(=O)c1Br [TCMDC-135881],80.96%
2,O=C(Nc1ccc(-c2csc(-c3nc4ccccc4[nH]3)c2)cc1)Nc1ccsc1 [TCMDC-133207],-12.45%
3,Cc1nc2ccc(NC(=O)Nc3ccnc4ccc(C(F)(F)F)cc34)cc2o1 [TCMDC-139534],-18.3%
4,Cc1c(C(=O)N(C)C)sc2c1c(=O)n(Cc1ccccc1)c(=O)n2CC(=O)Nc1ccccc1F [TCMDC-125279],4.453%
5,O=C(NCCCc1ccccc1)c1csc(C2CCCN(C(=O)c3ccc(O)c(-c4ccccc4)c3)C2)n1 (stereo not drawn) [TCMDC-140153],-2.163%
6,Cn1cc(CN2CCCC(COC(c3ccc(F)cc3)c3ccc(F)cc3)C2)cn1 (stereo not drawn) [TCMDC-136043],-3.69%
7,CC1(C)N=C(N)NC(NOCc2ccc(Cl)c(Cl)c2)=N1 [TCMDC-131606],-8.519%
8,CN1CC=C(c2c[nH]c3ccc(-c4ccccc4)cc23)CC1 [TCMDC-138962],-5.151%
9,c1ccc(-c2nc(NC3CCCCC3)cc(C3CC3)n2)nc1 [TCMDC-125825],105.2%
10,Cc1cc(NC(=O)c2cccs2)ccc1OC1CCN(Cc2ccccc2)C1 (stereo not shown) [TCMDC-133968],-2.762%
11,Cc1ccc(Nc2nc3cc(N(C)c4ccnc(Nc5cccc(CS(C)(=O)=O)c5)n4)ccc3o2)cc1 [TCMDC-141956],-42.21%
12,O=C(Nc1cccc(C(F)(F)F)c1)c1ccc(S(=O)(=O)NCC2CCCN(CC3CCCCC3)C2)cc1 (stereo not shown) [TCMDC-132777],92.44%
13,COc1ccc(-c2ccc(Nc3cccc(S(=O)(=O)CCN4CCC(CCN(C)C)CC4)c3)nc2)cn1 [TCMDC-134376],26.53%
14,Cc1cc(N2CCCC2)nc(Nc2ccc(NC(=O)c3cccc(F)c3)cc2)n1 [TCMDC-124709],-4.91%
15,Cc1[nH]c(C)c(-c2ccc(-c3ccc(F)cc3)cc2)c(=O)c1Cl [TCMDC-137408],-2.511%
16,CC(C)CC(=O)N1CCNC[C@@H]1C(=O)NCCSCc1c(F)cccc1Cl [TCMDC-141243],-23.04%
17,N#Cc1ccc(-c2ccc(C(=O)NCCCCN3CC=C(c4ccc5c(c4OCC4CC4)CCCC5)CC3)cc2)cc1 [TCMDC-138756],42.6%
18,CC(C)(C)c1ccccc1SC1=C(O)CC2(CCNCC2)OC1=O [TCMDC-140973],16.85%
19,Nc1ncc(-c2ccc(Br)cc2)c(N)n1 [TCMDC-125524],-3.505%
20,O=C(CSc1nc2ccc([N+](=O)[O-])cc2s1)Nc1ccccc1-c1ccccc1 [TCMDC-124341],43.04%
21,O=S(=O)(Nc1cc2c(cc1O)CCN(C1CCC1)CC2)c1ccc(-c2ccc(F)cc2)cc1 [TCMDC-136084],-82.22%
22,Cc1[nH]c2ccccc2c1C1=CCN(CC2CC2C(=O)c2ccccc2)CC1 (stereo not shown) [TCMDC-136870],56.06%
23,COc1ccc2ncc(F)c([C@@H](O)CN3CCC(NCc4ccc5c(c4)NCCS5)CC3)c2n1 [TCMDC-135765],82.34%

row,SMILES,% Inhibition
1,CCOc1cc(C(=O)NC2CCN(Cc3ccccc3)CC2)ccc1-c1nc2ccc(Cl)cc2[nH]1 [TCMDC-140912],-17.04%
2,COc1ccc(NC(=O)Nc2ccc(-c3ccccc3)cc2)cc1Cn1nc(Cl)c(N2CCCNCC2)cc1=O [TCMDC-141724],21.4%
3,Cc1cc(N[C@@H](Cc2ccccc2)C(=O)NCCOc2ccccc2)nc(NCCc2ccccc2)n1 [TCMDC-134869],38.23%
4,CCCCCN1CCCC1CNS(=O)(=O)c1ccc(C(=O)Nc2ccc(C(F)(F)F)cc2)cc1 (stereo not shown) [TCMDC-133682],-15.48%
5,COc1ccc2nccc([C@@H](O)CN3CCC(NC(=O)C(c4cccs4)N4CCN(c5ccc(F)cc5)CC4)CC3)c2c1 (stereo partly shown) [TCMDC-141100],25.13%
6,COc1cc2nc(N3CCC(CNCc4ccc(-c5ccc(C(F)(F)F)cc5)cc4)CC3)nc(N)c2cc1OC [TCMDC-138757],94.11%
7,COc1ccc(Nc2nccc(N3CCC(NC(=O)Nc4ccc5c(c4)OCO5)C3)n2)cc1 (stereo not shown) [TCMDC-133617],-60.34%
8,COc1ccc2nccc([C@@H](O)CN3CCC(NCc4nc5c(cc4F)SCC(=O)N5)C(F)C3)c2c1 (stereo partly shown) [TCMDC-141681],-15.96%
9,O=C(/C=C/c1ccc(Cl)c(Cl)c1)NC1C2CCC1CC(CN1CCC(c3c[nH]c4ccccc34)CC1)C2 (stereo not drawn) [TCMDC-139811],36.93%
10,CN(C)CCn1c(N)c(-c2nc3ccccc3s2)c2nc(C#N)c(C#N)nc21 [TCMDC-124439],-7.276%
11,CC(C)(Oc1c(C2CCN(CCCCNC(=O)c3ccc(-c4ccc(C#N)cc4)cc3)CC2)ccc2c1CCCC2)C(N)=O [TCMDC-134828],39.17%
12,CN1CCN(CCCN(Cc2csc(-c3ccc(CNCc4ccccc4)cc3)n2)C(=O)Nc2cccc(Cl)c2)CC1 [TCMDC-141794],15.5%
13,CCC(C)NC(=O)Nc1ccc(-c2cccc(-c3nc4ccccc4[nH]3)c2)cc1 (stereo not shown) [TCMDC-133241],3.681%
14,COc1ccc(C(=O)C2CC2CN2CC=C(c3c(C)[nH]c4ccccc34)CC2)cc1 (stereo not shown) [TCMDC-136872],7.556%
15,O=C(/C=C/c1cccc(OC(F)(F)F)c1)NCCCCCN1CCC(c2c[nH]c3ccccc23)CC1 [TCMDC-139190],-40.78%
16,CC(O)CNc1nc2ccccc2n1CC(=O)Nc1cccc(C(=O)Nc2cccc(C(F)(F)F)c2)c1 (stereo not drawn) [TCMDC-124335],86.13%
17,NC(=O)c1sc(-n2cnc3ccccc32)cc1OCc1ccccc1[N+](=O)[O-] [TCMDC-134488],13.6%
18,O=C(Nc1ccc2c(c1)CCN2C1CCN(Cc2cccc(F)c2F)C1)c1ccco1 (stereo not shown) [TCMDC-135067],14.1%
19,O=C(CC1CCCC1)N(Cc1ccc(-c2ccc(CNC3Cc4ccccc4C3)cc2)cc1)CC1CCCCN1 (stereo not drawn) [TCMDC-141446],118.1%
20,CCCNC(=O)C1CCN(C(c2ccc(Cl)cc2)c2ccc(Cl)cc2)CC1 [TCMDC-135518],16.22%
21,CC(=O)N(Cc1cccc(-c2cccc(CNCCc3ccccc3)c2)c1)C1CCN(Cc2ccccc2)CC1 [TCMDC-140527],98.23%
22,CC(Cc1ccc(OCCN2CCN(c3cccc(Cl)c3)CC2)cc1)NCC(O)c1cccc(Cl)c1 (stereo not drawn) [TCMDC-131533],18.65%
23,CC(C)C[C@@H](/C=N/NC(N)=O)NC(=O)[C@H](CC(C)C)NC(=O)[C@H](CC(C)C)NC(=O)OCc1ccccc1 [TCMDC-139049],-49.58%

row,SMILES,% Inhibition
1,O=C(NCCCCN1CCC(c2ccc3c(c2OCCO)CCCC3)CC1)c1ccc(-c2ccc(C(F)(F)F)cc2)cc1 [TCMDC-138714],98.87%
2,O=C(Nc1cccc(CN2CCCN(Cc3ccc(O)cc3)CC2)c1)c1ccc(Br)cc1 [TCMDC-141883],15.8%
3,CS(=O)(=O)NCCCNCc1cccc(-c2ccc(-c3nc4cc(C(F)(F)F)ccc4[nH]3)s2)c1.O=C(O)C(F)(F)F [TCMDC-133083],-25.93%
4,Cc1ccc(C(=O)Nc2cccc(CN3CCCN(Cc4ccc(O)cc4)CC3)c2)cc1 [TCMDC-141815],21.11%
5,CCn1cc(CN2CCCC(C(=O)Nc3ccc(-c4nc5ccccc5[nH]4)cc3)C2)cn1 (stereo not shown) [TCMDC-124674],-65.71%
6,O=C(Nc1nc2cc(S(=O)(=O)NCCc3cccc(F)c3)ccc2n1CCCn1ccnc1)c1ccc(Cl)cc1 [TCMDC-141623],-29.17%
7,Cc1cc(Nc2cc(Cl)cc(Cl)c2)nc(N)n1 [TCMDC-123780],13.41%
8,CCCNCc1ccc(-c2ccc(CN(Cc3cnc(C)cn3)C(=O)/C=C/c3ccccc3C)cc2)nc1 [TCMDC-141545],35.86%
9,O=C(C=Cc1ccc(Cl)c(Cl)c1)NCCCCCN1CCC(CCNS(=O)(=O)c2ccc(Br)cc2)CC1 [TCMDC-139586],95.36%
10,Cc1cc(N[C@@H](Cc2ccccc2)C(=O)NCc2cccs2)nc(NCCc2ccccc2)n1 [TCMDC-134775],70.11%
11,COc1ccccc1CNC(=O)c1cc(OC)c(OC)cc1NC(=O)c1cccs1 [TCMDC-125022],22.04%
12,c1ccc(CN2CCC(NCc3ccccc3-c3cccc(CNC4CCCC4)c3)CC2)cc1 [TCMDC-140472],106.9%
13,CCn1c(-c2nonc2N)nc2c(-c3cccc(NC(=O)Nc4ccccc4OC)c3)ncc(OCCCN)c21 [TCMDC-136190],111.9%
14,N=C(/N=C(/NCCCCCCN/C(=N\C(=N)Nc1ccc(Cl)cc1)N1CCOCC1)N1CCOCC1)Nc1ccc(Cl)cc1 [TCMDC-131813],108.7%
15,Oc1ccc(Cl)cc1-c1cc(C(F)(F)F)nc(-c2ccccc2)n1 [TCMDC-123665],32.7%
16,Cc1cc(Cl)c(S(=O)(=O)N2CCc3ccccc32)cc1OCC(=O)NC1CCCCC1 [TCMDC-124369],-19.22%
17,CCC(Cc1cnc2nc(N)nc(N)c2n1)c1ccc(C(=O)N[C@@H](CCC(=O)O)C(=O)O)cc1 (stereo partly drawn) [TCMDC-137768],-32.96%
18,O=S(=O)(Nc1ccc2nccc(N3CCNCC3)c2c1)c1ccc(-c2ccccc2)cc1 [TCMDC-139546],12.57%
19,COc1ccc(-c2cccc(NC(=O)c3cccc(C#N)c3)c2)cc1CN1CCCN(C)CC1 [TCMDC-132621],35.38%
20,OC1(Cc2ccccc2)CCN(Cc2cccc(-c3c[nH]c4nc(NC5CCCC5)ncc34)c2)CC1 [TCMDC-133773],-59.82%
21,Oc1cc2c(cc1CN1CCN(Cc3ccccc3F)CC1)CCC2 [TCMDC-125013],-13.06%
